Source: PubChem (The Scripps Research Institute Molecular Screening Center)
TEAD-YAP inh: TEAD-YAP interaction inhibition; HEK-TIYL cells, TEAD-Gal4/YAP UAS-luciferase luminescence; inhibition, % at 9.12 µM; 640,000 tested, 1.4% active; AID 1259422; in the data active means inhibition above about 32%;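 further: 0% = median of test compound wells and 100% = reference inhibitor wells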
FBW7 activator: human FBW7 E3 ligase activation, primary screen. AlphaScreen FBW7–phospho-cyclin E peptide binding, activator screen. 650,000 tested, 0.13% active. normalized activity (activation), % at 26.1 µM. Q969H0; in the data active means normalized activity above about 1.9%;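 further: purified mutant Fbw7 with reduced substrate affinity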
MITF inh: blocks human microphthalmia-associated transcription factor | inhibition, % at 2.6 µM | O75030 | 650,000 tested, 0.91% active | AlphaScreen MITF homodimerization, bead proximity signal; in the data active means inhibition above about 50%;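 further: 0% = vehicle wells with protein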
GPR151 ag: activators of human GPR151; Q8TDV0; 650,000 tested, 1% active; activation, % at 11.2 µM; PathHunter beta-arrestin GPR151 cells, luminescence; in the data active means activation above about 4.9%;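 further: 0% = median of compound wells and 100% = cells with positive control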
Target sequence (Q8TDV0 whole entry, looked up): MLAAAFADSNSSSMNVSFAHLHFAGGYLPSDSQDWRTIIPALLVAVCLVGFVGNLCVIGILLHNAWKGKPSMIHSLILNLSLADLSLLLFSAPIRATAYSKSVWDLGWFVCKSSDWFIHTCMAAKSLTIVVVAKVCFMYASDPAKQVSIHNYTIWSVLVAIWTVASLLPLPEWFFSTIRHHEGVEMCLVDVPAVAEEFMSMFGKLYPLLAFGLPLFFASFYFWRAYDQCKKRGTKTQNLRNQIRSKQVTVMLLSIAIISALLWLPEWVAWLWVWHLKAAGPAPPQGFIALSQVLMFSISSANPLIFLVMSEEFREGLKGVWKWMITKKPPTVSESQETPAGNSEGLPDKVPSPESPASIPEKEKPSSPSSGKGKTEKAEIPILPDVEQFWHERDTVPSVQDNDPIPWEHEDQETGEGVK
MITF inh conf: human MITF inhibition, confirmation | inhibition, % at 2.6 µM | 4,700 tested, 16% active | AlphaScreen MITF homodimerization, biotin/His-MITF beads | shares compounds with MITF inh;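 active means inhibition above a cutoff derived from the DMSO control wells, cut at about 28% in these data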;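 further: 0% = MITF dimer wells with DMSO only; inhibitors lower the bead chemiluminescence by keeping MITF from dimerizing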
AlphaScreen DR: optically interferes with AlphaScreen signal in dose response. AlphaScreen optical interference counterscreen, cell-free. IC50, µM. shares compounds with MITF inh. 480 tested, 6% active; call rule not given here
AS interf ctr: AlphaScreen optical interference, counter-screen; inhibition, % at 2.6 µM; shares compounds with MITF inh; 4,700 tested, 7.6% active; AID 1259376; LysRS AlphaScreen counterscreen, signal interference, triplicate;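 active means inhibition above a cutoff derived from the DMSO control wells, cut at about 30% in these data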
An asterisk follows results filed as active. The list is not random: actives were taken first. Their share in the collection is about 3.4%.

`CCN1CCN(CC(O)COC(c2ccccc2)c2ccccc2)CC1` (centres undefined) gave TEAD-YAP inh 1, FBW7 activator 0, MITF inh -20 and GPR151 ag 2.
For Cc1ccccc1Nc1nc2nonc2nc1N/N=C/c1ccc(F)cc1 the results were TEAD-YAP inh 6, FBW7 activator 0, MITF inh 2 and GPR151 ag 1.
Screening CCc1ccc(CN2CCN(C(=O)CC(C)C)CC2)cc1 returned TEAD-YAP inh 5, FBW7 activator 0, MITF inh 58*, GPR151 ag 0, MITF inh conf 1 and AS interf ctr 9.
`Cc1cc(OCCn2ccnc2)cc(C(C)C)c1` gave TEAD-YAP inh -5, FBW7 activator 0, MITF inh 57*, GPR151 ag 0, MITF inh conf 5 and AS interf ctr -1.
Cc1cc(NC(=O)COC(=O)c2ccc(NC(N)=O)cc2)ccc1Br was read as TEAD-YAP inh -5, FBW7 activator 0, MITF inh 52*, GPR151 ag -1, MITF inh conf -5 and AS interf ctr 1.
Screening CCC(C)(O)c1ccc2nc(-c3ccccc3)c(-c3ccccc3)nc2c1 (centres undefined) returned TEAD-YAP inh -15, FBW7 activator 0, MITF inh 13 and GPR151 ag 3.
Screening CC1(Cc2cccc(C#N)c2)C(=O)Nc2ccc(F)cc21 (centres undefined) returned TEAD-YAP inh 2, FBW7 activator 0, MITF inh -4 and GPR151 ag 5.
`O=C1CCCN1CCCNc1nc(Nc2ncccn2)nc2c1ncn2-c1ccsc1` gave TEAD-YAP inh 0, FBW7 activator 0, MITF inh -5 and GPR151 ag 1.
`c1cc2c(cc1CNCC1CCCCC1)OCO2` gave TEAD-YAP inh -8, FBW7 activator 0, MITF inh 58*, GPR151 ag -1, MITF inh conf 9 and AS interf ctr 11.
CCOC(=O)N1CCN(Cc2ccc3c(c2)OCO3)CC1 was read as TEAD-YAP inh -9, FBW7 activator 0, MITF inh -17 and GPR151 ag 1.
O=C1CC(c2ccccc2)=NO1 was read as TEAD-YAP inh -6, FBW7 activator 0, MITF inh 56*, GPR151 ag -1, MITF inh conf 13 and AS interf ctr 12.
O=C1CCCC2=C1C(c1ccc([N+](=O)[O-])o1)C1=C(CCCC1=O)O2 was read as TEAD-YAP inh -7, FBW7 activator 0, MITF inh 67*, GPR151 ag 0, MITF inh conf 62*, AlphaScreen DR >7.1 and AS interf ctr 8.
`CN1CCN(CC(=O)Nc2sc3c(c2C(N)=O)CCCC3)CC1` gave TEAD-YAP inh 6, FBW7 activator 0, MITF inh 72*, GPR151 ag -1, MITF inh conf 17 and AS interf ctr 14.
For COc1ccc(C(=O)NC(c2ccco2)c2cc(Cl)c3cccnc3c2O)cc1 (centres undefined) the results were TEAD-YAP inh 1, FBW7 activator 0, MITF inh 11 and GPR151 ag -1.
Cc1cccc(C)c1NC(=O)CSC1=C(C#N)C(c2ccco2)C2=C(CCCC2=O)N1 (centres undefined) was read as TEAD-YAP inh 9, FBW7 activator 0, MITF inh 14 and GPR151 ag -1.
Screening Cc1ccc(C)c(S(=O)(=O)N2CCN(Cc3nc(-c4cccs4)cs3)CC2)c1 returned TEAD-YAP inh 3, FBW7 activator 0, MITF inh 10 and GPR151 ag 0.
For CCCc1cc2c(=O)c(-c3ccc4c(c3)OCCO4)coc2cc1O the results were TEAD-YAP inh -76, FBW7 activator 0, MITF inh -4 and GPR151 ag 1.
Screening NC1=NN=C(c2ccc3c(c2)OCCO3)CS1 returned TEAD-YAP inh -13, FBW7 activator 0, MITF inh 1 and GPR151 ag 0.
For COC(=O)CSc1nc2ccc(N)cc2s1 the results were TEAD-YAP inh 6, FBW7 activator 0, MITF inh 63*, GPR151 ag 1, MITF inh conf -5 and AS interf ctr 14.
Screening Cc1ccc(Cn2nnc3c(=O)[nH]c(C4CCN(C(=O)C(F)(F)F)CC4)nc32)cc1 returned TEAD-YAP inh 1, FBW7 activator 0, MITF inh 75*, GPR151 ag 0, MITF inh conf 5 and AS interf ctr 14.
`CCCCOc1c(I)cc(C(=O)O)cc1OCC` gave TEAD-YAP inh -3, FBW7 activator 0, MITF inh -9 and GPR151 ag 0.
Screening CN(C)S(=O)(=O)c1ccc(/C(O)=C2/C(=O)C(=O)N(CCN3CCOCC3)C2c2ccc(Br)cc2)cc1 (centres undefined) returned TEAD-YAP inh -1, FBW7 activator 0, MITF inh 16 and GPR151 ag -1.
Screening C=CCNCCOCCOc1ccc(C(C)C)c(C)c1 returned TEAD-YAP inh 4, FBW7 activator 0, MITF inh 52*, GPR151 ag -1, MITF inh conf 0 and AS interf ctr 1.
Screening O=S(=O)(O)c1ccc(N/N=C2\CCc3ccccc32)cc1 returned TEAD-YAP inh 16, FBW7 activator 0, MITF inh 67*, GPR151 ag -1, MITF inh conf 46*, AlphaScreen DR >6.5 and AS interf ctr -2.
`Cc1cccc(NC(=O)c2ccc(F)c(S(=O)(=O)N3CCCc4ccccc43)c2)c1` gave TEAD-YAP inh 10, FBW7 activator 0, MITF inh -2 and GPR151 ag 2.
For c1cc(-c2cc(NCCCn3ccnc3)nc(-c3ccncc3)n2)ccn1 the results were TEAD-YAP inh -16, FBW7 activator -1, MITF inh 72*, GPR151 ag 1, MITF inh conf 34* and AS interf ctr 42*.
Screening Cc1cc(C)nc(Nc2ccc([N+](=O)[O-])cc2)n1 returned TEAD-YAP inh -1, FBW7 activator 0, MITF inh 69*, GPR151 ag 3, MITF inh conf 1 and AS interf ctr 14.
`O=C(Nc1nc2ccc(Br)cc2s1)c1ccccc1Cl` gave TEAD-YAP inh -42, FBW7 activator 0, MITF inh -1 and GPR151 ag 1.
O=[N+]([O-])c1ccc(N/N=C/c2ccco2)c(S(=O)(=O)N2CCOCC2)c1 was read as TEAD-YAP inh -5, FBW7 activator 0, MITF inh 63*, GPR151 ag 0, MITF inh conf 33*, AlphaScreen DR >6.5 and AS interf ctr -1.
CC(=O)N1CCN(c2ccc([N+](=O)[O-])c(N3CCc4ccccc4C3)c2)CC1 was read as TEAD-YAP inh 9, FBW7 activator 0, MITF inh 8 and GPR151 ag -2.
`O=[N+]([O-])c1ccccc1OCCCCN1CCNCC1` gave TEAD-YAP inh -10, FBW7 activator 0, MITF inh 67*, GPR151 ag 0, MITF inh conf 4 and AS interf ctr 6.
`COc1cccc(NC(=O)C(Cc2ccccc2)N2Cc3ccccc3C2=O)c1` (centres undefined) gave TEAD-YAP inh -5, FBW7 activator 0, MITF inh -6 and GPR151 ag -1.
